# Assay results taken from PubChem BioAssay AID651558 (National Center for Advancing Translational Sciences (NCATS), 2012).
# Hit rate of the full screen: of about 1,200 compounds, about 480 (40%) were called active. About 29% were inconclusive and are not listed. The call rests on the fitted dose curve; in most records, active means well fitted inhibition curve with a large enough effect; inconclusive means small, poorly fitted or top-dose-only effect; inactive means no such curve, though single readings can be large or run the other way. The list shows a part of the results.
# Experiment: qHTS Assay to Find Inhibitors of Chronic Active B-Cell Receptor Signaling: Hit Validation in Primary Screen; further: nearly all actives have a fitted effect of over 75% in size
# Conditions: ABC-DLBCL IkB-luc/CBR ratio luminescence, 4 h; series mostly up to 46.1 µM; activity change, negative = inhibition: at the top concentration
# Method in brief: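 Concentration series (3 nM to 46 uM) tested on TMD8 cells induced with doxycycline for 4 h. Filter-corrected green (IkBa fusion) over red (unfused) luciferase signal; Data were normalised to 10 uM MG-132 and untreated cell wells.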
# On the % scale 0 is the no-effect control and ±100 the full control effect; potency means the concentration at half of the fitted maximal effect.
Compound,"activity change, negative = inhibition",Potency
O=C(NCC(=O)N1CCCC(C(F)(F)F)C1)c1ccc(Oc2ccccc2)cc1 (stereo not given),-6.27% (inactive),–
COc1cc(/C=C/c2ccc3cccc(O)c3n2)c(Br)cc1O,–,18.4 µM (active)
NC(=S)N/N=C\c1ccc(-c2cccc(Cl)c2Cl)o1,-2.4% (inactive),–
Cc1nnc2ccc(-c3ccc(NS(=O)(=O)c4ccccc4[N+](=O)[O-])cc3)nn12,–,20.6 µM (active)
CCN(CC)c1ccc2c(c1)OC(N)=C(C#N)C2c1cccnc1 (stereo not given),–,1.03 µM (active)
O=C1OCC2=C1C(c1ccc(F)cc1)c1cc3c(cc1N2)OCO3 (stereo not given),–,0.116 µM (active)
COc1ccc2nc(NC(=S)NC(=O)c3ccco3)sc2c1,0.56% (inactive),–
CC1=Nc2cc(C(=O)NCC3CCCO3)ccc2Sc2ccc(C)cc21 (stereo not given),–,7.31 µM (active)
Cc1c(C(=O)N/N=C/c2ccc(Cl)cc2)[nH]c2ccc(Cl)cc12,–,0.731 µM (active)
NNC(=O)c1[nH]c2ccc([N+](=O)[O-])cc2c1-c1ccccc1,2.28% (inactive),–
COc1cc(OC)cc(C(=O)N/N=C(\C)CC(=O)Nc2ccccn2)c1,-11.8% (inactive),–
CCCC(=O)O[C@]1(C(=O)CO)CC[C@H]2[C@@H]3CCC4=CC(=O)CC[C@]4(C)[C@H]3[C@@H](O)C[C@@]21C,-35.5% (inactive),–
Cc1ccc(CNC(=O)Cc2ccc(-n3c(=O)[nH]c4ccsc4c3=O)cc2)cc1,–,4.11 µM (active)
O=C(N/N=C/c1cccs1)c1cc(-c2ccncc2)nc2ccccc12,–,2.59 µM (active)
COc1ccc(/C=C(\C#N)c2c[nH]c3ccccc23)cc1,–,14.6 µM (active)
COc1ccc(/C(C)=N/Nc2ncc(Cl)cc2Cl)c(O)c1,-7.99% (inactive),–
CC(/C=N/NC(=O)c1cc(-c2ccc(Cl)cc2)nc2ccccc12)=C\c1ccco1,–,2.91 µM (active)
CCCCOc1ccc2c(C)cc(=O)oc2c1OCCCC,-11.1% (inactive),–
CCOC(=O)C(NCc1ccccc1)(NC(=O)c1ccccc1)C(F)(F)F (stereo not given),-4.33% (inactive),–
COc1ccc(CC2(CO)CCN(Cc3cccc4nccnc34)CC2)cc1,-8.35% (inactive),–
N#Cc1ccc(-c2cccs2)nc1SCc1cccnc1,–,16.4 µM (active)
COc1cccc2sc(Nc3nnc(-c4ccccc4Cl)o3)nc12,–,8.2 µM (active)
Oc1ccc(CNc2ccccc2F)c2cccnc12,0.438% (inactive),–
COc1ccccc1NS(=O)(=O)c1cccc(C(=O)N/N=C/c2cn(-c3ccccc3)nc2-c2ccccc2)c1,37.2% (inactive),–
Cc1ccc(C(=O)Nc2nc(C)c(C(=O)Nc3ccc4c(c3)CCC4)s2)cc1,–,4.61 µM (active)

Compound,"activity change, negative = inhibition",Potency
CCn1ncc(C2=NOC(C(=O)NCc3ccc(Cl)cc3)C2)c1C (stereo not given),–,8.2 µM (active)
CCc1ccc(NC(=O)CSc2nc(=O)n(CCCN3CCOCC3)c3c2CCCC3)cc1,-11.2% (inactive),–
COc1ccc(C2CC(c3ccc(OC)c(OC)c3)=NN2C(=O)c2ccccc2)cc1 (stereo not given),–,6.51 µM (active)
C(=N\Nc1nc2ccccc2[nH]1)/C1CCCCC1,2.77% (inactive),–
COc1ccc(NC(=O)C(=O)c2cn(CC(=O)N3CCCC3)c3ccccc23)cc1,–,9.2 µM (active)
O=C1N/C(=C/c2ccc(N3CCOCC3)o2)C(=O)N1c1ccccc1,–,16.4 µM (active)
COc1ccc(/C=N/NC(=O)c2cc3c(OC)ccc(OC)c3[nH]2)cc1O,–,2.31 µM (active)
COc1ccc(-c2nn(-c3ccccc3)cc2/C=N/NC(N)=S)cc1OC,–,20.6 µM (active)
COc1cccc(C2NC(=S)NC(C)=C2C(=O)c2ccccc2)c1OC (stereo not given),–,16.4 µM (active)
Clc1ccc2nc(-c3ccccc3)nc(C(Cl)Cl)c2c1,–,4.61 µM (active)
Cc1ccc(C2OCC3(CO)COC(c4ccc(C)cc4)N23)cc1 (stereo not given),-6.87% (inactive),–
CC1CCCN(c2ccc([N+](=O)[O-])cc2C(=O)c2ccccc2)C1 (stereo not given),–,3.26 µM (active)
Cc1ccc2[nH]c(C(=O)N/N=C/c3ccccc3C(=O)O)c(-c3ccccc3)c2c1,5.85% (inactive),–
N#CC(C(=S)Nc1ccccc1)c1nc2ccccc2[nH]1 (stereo not given),21.6% (inactive),–
Cc1ccc(Nc2nc(-c3c(C)nc4ccccn34)cs2)cc1,–,0.259 µM (active)
O=C(Cc1ccc(-c2ccccc2)cc1)NCc1ccccc1,–,0.517 µM (active)
CCOC(=O)CSC1=C(C#N)C(c2ccc(C)s2)CC(=O)N1 (stereo not given),–,16.4 µM (active)
CCOc1ccc(S(=O)(=O)Nc2cc(OC)ccc2OC)cc1,–,4.61 µM (active)
CCCCn1c(=O)c(F)cn(Cc2ccc(OC)c([N+](=O)[O-])c2)c1=O,28.8% (inactive),–
O=Cc1ccccc1OCCOc1ccccc1C=O,–,20.6 µM (active)
Cc1ccc(N=Nc2c(C)[nH]n(C(N)=S)c2=O)cc1,-6.9% (inactive),–
Cc1cccc(-n2c3nc(=O)[nH]c(=O)c-3cc3cc([N+](=O)[O-])ccc32)c1,–,7.31 µM (active)
C/C(=N\NC(=O)c1ccc(F)cc1)c1ccccn1,-9.46% (inactive),–
C=CCNC(=S)NN=C1CCCCCCC1,-10.4% (inactive),–
CCOc1ccc(CCNC(=O)c2cc(=O)[nH]c3ccc(S(=O)(=O)N4CCCCC4C)cc23)cc1OCC (stereo not given),13.6% (inactive),–

Compound,"activity change, negative = inhibition",Potency
C=CCOc1c(OC)cc(/C=N/Nc2cccc(C(=O)O)c2)c(Br)c1Br,–,2.91 µM (active)
CNC(=O)[C@H]1O[C@@H](n2cnc3c(NCc4cccc(I)c4)ncnc32)[C@H](O)[C@@H]1O,–,1.64 µM (active)
Cc1cccc(NC(=S)N=Nc2c(O)n(C)c3ccc(S(=O)(=O)N4CCOCC4)cc23)c1,-17.4% (inactive),–
Cc1nn(CCC(=O)NNC(=S)NCC(C)C)c(C)c1Br,-4.7% (inactive),–
N=C1SCC(=O)N1c1ncc(Cc2cccc(Cl)c2)s1,–,20.6 µM (active)
COc1cc(C(=O)NNC(=O)C2CC=CCC2C(=O)O)cc(OC)c1OC (stereo not given),-8.53% (inactive),–
CCOc1ccc2nc(NC(=O)c3ccccn3)sc2c1,–,14.6 µM (active)
Cc1cccc(NC(=S)NNC(=O)CCn2cc(C)cn2)c1,-3.27% (inactive),–
CC(/C=C/c1ccccc1)=N\NC(=S)NC(C)C,28.3% (inactive),–
O=Cc1cc2ccccc2nc1SCc1ccc(Cl)c(Cl)c1,-22.9% (inactive),–
CCCc1nc([N+](=O)[O-])c(S(=O)(=O)c2ccccc2)n1CC(C)C,–,16.4 µM (active)
CCNC(=S)NNc1ccccc1,-3.97% (inactive),–
COc1ccc(OC)c(C2CC(=O)Nc3n[nH]c(-c4ccccc4)c32)c1 (stereo not given),110% (inactive),–
Cc1csc(NC(=S)Nc2cccc(Cl)c2)n1,-5.57% (inactive),–
COc1ccc(CNc2nc(NCc3ccc(OC)cc3)c3ncn(C4CCCC4)c3n2)cc1,–,2.31 µM (active)
CCOC(=O)c1ccc(NC(=O)Nc2ccon2)cc1,–,2.31 µM (active)
OCc1ccnc2c(O)cccc12,3.41% (inactive),–
CCOC(=O)C1=C(O)/C(=C/c2ccc(OCC(=O)O)c(OCC)c2)SC1=Nc1ccccc1,-14.4% (inactive),–
Oc1ccccc1-n1c(-c2ccccc2)ccc1-c1ccccc1,-13.2% (inactive),–
CCC1=Nc2cc(C(=O)NCc3ccco3)ccc2Sc2ccc(C)cc21,–,1.16 µM (active)
O=C(N1CCN(c2ccccn2)CC1)N1c2ccccc2Sc2ccccc21,–,7.31 µM (active)
CNc1nc(N)c([N+](=O)[O-])c(NCc2ccccc2)n1,58.3% (inactive),–
Cc1cccc(C)c1OCC(=O)N/N=C/C=C/c1ccco1,-9.1% (inactive),–
CCOC(=O)c1c(C=O)c2sc(C)cc2n1C,42.4% (inactive),–
COc1c(Cl)cc(C(=O)NN)cc1Cl,-0.709% (inactive),–

Compound,"activity change, negative = inhibition",Potency
Cc1ccc(OCCN2C(=O)C(=O)c3cc(C)ccc32)cc1,–,20.6 µM (active)
COc1ccc(NC(=O)/C(C#N)=C\c2cc(C)n(-c3ccc4c(c3)OCO4)c2C)cc1,–,2.31 µM (active)
O=S1(=O)[C@H]2C[C@H](CO)O[C@@]2(CO)CN1Cc1ccc(-c2cccc(Cl)c2)cc1,-24.2% (inactive),–
CCc1ccc(NC(=O)C(C)OC(=O)/C=C/c2ccc(O)c(OC)c2)cc1 (stereo not given),–,20.6 µM (active)
COc1ccc(-c2cc(C(=O)N/N=C(\C)c3cccnc3)c3ccccc3n2)cc1,32% (inactive),–
COc1ccc(C(=O)N/N=C/c2ccccc2OC(=O)c2ccccc2)cc1,–,0.651 µM (active)
C/C(=N\NC(=O)c1c([N+](=O)[O-])c(C)nn1C)c1ccc(NC(=O)C2CCCC2)cc1,–,9.2 µM (active)
COc1ccc(C2=Nn3c(nnc3-c3ccccn3)SC2)cc1OC,23.8% (inactive),–
Cn1c(=S)[nH]c2c(c1=O)C(C)(C)Cc1ccccc1-2,1.61% (inactive),–
CCN(CC)c1ccc(/C=N/NC(=S)NC)c(O)c1,84.8% (inactive),–
COC(=O)c1ccccc1NC(=O)Cn1c(-c2nonc2N)nc2ccccc21,–,0.731 µM (active)
C=CCn1c(SCC(=O)Nc2cccc(S(N)(=O)=O)c2)nc2sc(C)c(C)c2c1=O,–,5.17 µM (active)
CC1=NN(C(N)=S)C(=O)C1N=Nc1ccc(F)cc1 (stereo not given),6.1% (inactive),–
S=C(Nc1ccccn1)c1ccccn1,-24% (inactive),–
CCn1c(=O)c([N+](=O)[O-])c(Cl)c2ccccc21,–,6.51 µM (active)
CCOC(=O)c1ccc(-c2c(-c3cc(OC)c(OC)c(OC)c3)noc2C)cc1F,–,8.2 µM (active)
Cc1c(CCC(=O)N2CCC[C@H]2C(=O)O)c(=O)oc2cc3oc4c(c3cc12)CCCC4,–,23.1 µM (active)
CCOC(=O)C(NC(=O)N(C)C)(Nc1sc(C)c(CC)c1C#N)C(F)(F)F (stereo not given),-16.9% (inactive),–
CC(C)N=C(NS(=O)(=O)c1ccccc1)C(Cl)(Cl)Cl,–,3.26 µM (active)
CCOC(=O)C(C)N1C(=O)S/C(=C/c2ccc3c(c2)n(C)c(=O)n3C)C1=O (stereo not given),–,18.4 µM (active)
O=S(=O)(Nc1cccc2cccnc12)c1ccccc1,–,13 µM (active)
COc1cc2c(c(OC)c1OC)-c1ccc(OC)c(=O)cc1[C@@H](NC(C)=O)CC2,–,0.206 µM (active)
COc1ccc(-c2c/c(=N\c3nc(-c4ccccc4)c(C)s3)c3ccccc3o2)cc1O,–,8.2 µM (active)
COc1cc2c(c(OC)c1OC)-c1ccc(OC)c(=O)cc1[C@@H](N(C)CC#CCO)CC2,–,0.259 µM (active)
C=CCNC(=S)N/N=C/c1ccc(C)cc1C,-9.31% (inactive),–
